Active and inactive are the calls of the source. Rule for the calls: active = hit-call score of the fitted dose curve at least 0.9, where 1 is the maximum; inactive = score below 0.9.

Read-out in one experiment: Interleukin-8 (IL8), CXCL8 (gene 3576)
Nature of the experiment: BSK_MyoF_IL8: BioMAP Diversity Plus: MyoF Assay for Interleukin-8 (IL8) Biomarker Activity (AID 2284261). As to conditions: primary human lung fibroblasts. In short, it runs like this: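 IL-8 quantified by ELISA after 24 h compound exposure of primary human lung fibroblasts. SRB staining of parallel cultures flagged cytotoxicity; DMSO served as baseline.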
On to `O=C1CCCCCCCCCCC1`, for which the outcome was inactive.
Turning to `Clc1cc(Cl)c(Cl)c(Cl)c1Cl`, the result was inactive.
Still for that read-out and setting: the same measure for `CC1=CC=C(C(C)C)CC1`: “inactive”; for `O=C1CCCCCCCCCCCN1`: “inactive”; for `CCCCCCCO`: “inactive”.
As for `C=C(C)C(=O)OCCCCCCCCCCCC`, the result was inactive.
Same read-out and setting: the result for `CCCCCCCCCCCC(C)=O` reads “inactive”.
Same read-out and setting: the same measure for `C=CC(=O)NC(C)(C)C`: “inactive”.
Same read-out and setting: the result for `c1ccc2sc(SSN3CCOCC3)nc2c1` reads “inactive”.
As to `CC1(C)CC(O)CC(C)(C)N1[O]`, the result was inactive.
Regarding `CCOC(=O)C1=NOC(c2ccccc2)(c2ccccc2)C1`, the outcome was inactive.
As to `CC(C)[N+](C)(CCOC(=O)C1c2ccccc2Oc2ccccc21)C(C)C`, the outcome was inactive.
The same measure, in the same setting: the same measure for `CCOC(=O)/C=C\C(=O)OCC`: “inactive”; for `Nc1cccc(N)n1`: “inactive”; for `CCOC(=O)C1=NN(c2ccc(Cl)cc2Cl)C(C)(C(=O)OCC)C1` (stereo not given): “inactive”.
On the same count and under the same terms, the same measure for `O=C(Oc1ccccc1)c1ccccc1C(=O)Oc1ccccc1`: “inactive”; for `C=CC(=O)OCC(C)OCC(C)OCC(C)OC(=O)C=C` (stereo not given): “inactive”.
On the same count and under the same terms, the result for `CC=C(C)C=CC=C(C)C` reads “inactive”; that for `CC=C(C)C(C)=O`, “inactive”; that for `CC(C)CCCCCOC(=O)CS`, “inactive”.
As for `CC/C=C\CCOC(=O)c1ccccc1O`, the outcome was inactive.
On the same count and under the same terms, the result for `C=CCCCCCCCCC=O` reads “inactive”; that for `COc1ccc(C(=O)c2ccccc2)c(O)c1`, “inactive”; that for `c1ccc2c(c1)[nH]c1ccccc12`, “inactive”.
Still for that read-out and setting: the result for `Fc1ccc(Br)cc1` reads “inactive”.

Read-out in the next experiment: Decorin, DCN (gene 1634)
Nature of the experiment: BSK_MyoF_Decorin: BioMAP Diversity Plus: MyoF Assay for Decorin Biomarker Activity (AID 2284265). The following applies: primary human lung fibroblasts. Summed up: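 Decorin protein was quantified by ELISA 24 h after chemical addition to primary human lung fibroblasts and analysed as increase over DMSO. Cytotoxicity was tracked in parallel cultures by SRB total-protein staining read at 560 nm.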
Consider `O=C1CCCCCCCCCCC1`, for which the outcome was inactive.
On the same count and under the same terms, the result for `Clc1cc(Cl)c(Cl)c(Cl)c1Cl` reads “inactive”; that for `CC1=CC=C(C(C)C)CC1`, “inactive”.
The same measure, in the same setting: the same measure for `O=C1CCCCCCCCCCCN1`: “inactive”.
Turning to `CCCCCCCO`, the outcome was inactive.
Regarding `C=C(C)C(=O)OCCCCCCCCCCCC`, the result was inactive.
The same measure, in the same setting: the same measure for `CCCCCCCCCCCC(C)=O`: “inactive”; for `C=CC(=O)NC(C)(C)C`: “inactive”.
For `c1ccc2sc(SSN3CCOCC3)nc2c1`, the outcome was inactive.
`CC1(C)CC(O)CC(C)(C)N1[O]`: the result was inactive.
The same measure, in the same setting: the same measure for `CCOC(=O)C1=NOC(c2ccccc2)(c2ccccc2)C1`: “inactive”; for `CC(C)[N+](C)(CCOC(=O)C1c2ccccc2Oc2ccccc21)C(C)C`: “inactive”.
Turning to `CCOC(=O)/C=C\C(=O)OCC`, the outcome was inactive.
On the same count and under the same terms, the result for `Nc1cccc(N)n1` reads “inactive”; that for `CCOC(=O)C1=NN(c2ccc(Cl)cc2Cl)C(C)(C(=O)OCC)C1` (stereo not given), “inactive”; that for `O=C(Oc1ccccc1)c1ccccc1C(=O)Oc1ccccc1`, “inactive”.
The term AC50 denotes the midpoint of the concentration-response curve, whichever way the signal moves. On to `C=CC(=O)OCC(C)OCC(C)OCC(C)OC(=O)C=C` (stereo not given), for which the AC50 is 20 µM (active).
For `CC=C(C)C=CC=C(C)C`, the outcome was inactive.
On the same count and under the same terms, the same measure for `CC=C(C)C(C)=O`: “inactive”.
Consider `CC(C)CCCCCOC(=O)CS`, for which the outcome was inactive.
As to `CC/C=C\CCOC(=O)c1ccccc1O`, the AC50 was 20 µM (active).
As to `C=CCCCCCCCCC=O`, the result was inactive.
On the same count and under the same terms, the result for `COc1ccc(C(=O)c2ccccc2)c(O)c1` reads “inactive”; that for `c1ccc2c(c1)[nH]c1ccccc12`, “inactive”.
Same read-out and setting: the result for `Fc1ccc(Br)cc1` reads “inactive”.

The values above are taken from PubChem BioAssay (EPA / NIEHS).
